Experimental data as given in PubChem BioAssay (NCI).
About 83,000 compounds went through this panel and 20% of them were active in at least one assay; those are over-represented in the sample as a whole.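 Assay: single dose, 48 h. Readout: percent growth (0 = no net growth; negative = cell death). Active: <10.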 A number with no mark means an inactive call. Activity calls are given as the source filed them.

How the values were obtained:
Assay in all cases: NCI-60 one-dose screen, 48 h (100 = growth as untreated, 0 = no growth, -100 = all killed)
Conditions in all cases: 10 µM unless noted
SK-MEL-2 melanoma = tested on: SK-MEL-2 melanoma
EKVX NSCLC = tested on: EKVX NSCLC
SN12C renal = tested on: SN12C renal
UO-31 renal = tested on: UO-31 renal
TK-10 renal = tested on: TK-10 renal
ACHN renal = tested on: ACHN renal
A498 renal = tested on: A498 renal
CCRF-CEM leukemia = tested on: CCRF-CEM leukemia
MOLT-4 leukemia = tested on: MOLT-4 leukemia
CAKI-1 renal = tested on: CAKI-1 renal

Row | SMILES | growth (SK-MEL-2 melanoma) | growth (EKVX NSCLC) | growth (SN12C renal) | growth (UO-31 renal) | growth (TK-10 renal) [%] | growth (ACHN renal) | growth (A498 renal) | growth (CCRF-CEM leukemia) | growth (MOLT-4 leukemia) | growth (CAKI-1 renal)
1 | Clc1ccc2c(c1)C(Br)c1cc(Cl)cc(Cl)c1-2 (stereo unspecified) | 95.5% | 46.2% | 27.5% | 76.6% | 118 | 99.1% | 120% | -37.8% (active) | -20.2% (active) | –
2 | O=C(O)C1C(c2ccccc2)c2ccccc2C(O)C1CO (stereo unspecified) | 98.7% | 119% | 98.1% | 78.2% | 102 | 97.3% | – | 92.9% | 104% | 112%
3 | N#Cc1c(-c2ccccc2)cc(-c2ccccc2)n(CCCCC(=O)O)c1=O | 96.6% | 89.4% | 96.8% | 86% | 99.9 | 100% | – | 87.7% | 107% | 86.8%
4 | C[C@]12CC[C@H](O)CC1=CC[C@@H]1[C@@H]2CC[C@]2(C)C(c3cccnc3)=CC[C@@H]12 | 27.6% | 38.8% | 91% | 36.9% | 93.6 | 61% | 64.4% | 51.3% | 34.1% | –
5 | N#Cc1c(-c2ccccc2)cc(-c2ccccc2)n(CCC(=O)O)c1=O | 9.85% (active) | 76.8% | 69.1% | 63.1% | 75.6 | 67.1% | – | 54.9% | 49.4% | 46.4%
6 | CCN(CC)c1ccc(/C=C/C(=O)c2cccc(NS(C)(=O)=O)c2)cc1 | 83.1% | 57.6% | 40.3% | 37.2% | 25.6 | 37.7% | 22.8% | 13.3% | 8.78% (active) | –
7 | N#Cc1c(-c2ccccc2)cc(-c2ccccc2)n(CCCCCCC(=O)O)c1=O | 88.8% | 92.5% | 99.2% | 82.7% | 105 | 98.8% | – | 106% | 98.4% | 97.7%
8 | CC(=O)Nc1cc(C(c2ccccc2)c2ccccc2)cc(C(c2ccccc2)c2ccccc2)c1C | 27% | 61.4% | 69.7% | 49.3% | 84.3 | 51.1% | – | 34.1% | 8.92% (active) | 49.2%
9 | c1ccc(Nc2ccc(Nc3nc(-c4ccccc4)nc4ccccc34)cc2)cc1 | 83.1% | 87.1% | 87.9% | 63.7% | 98.5 | 81.3% | – | 52.7% | 53% | 71.2%
10 | CSc1nc(N)c2c(n1)N(C)C=NS2(=O)=O | 123% | 113% | 99.3% | 87.1% | 109 | 99% | – | 94.4% | 107% | 98.2%
11 | Clc1ccc2nc(CI)c(CI)nc2c1 | 82.5% | 90.1% | 59.4% | -31.8% (active) | 88.3 | 87.7% | 118% | 4.15% (active) | -27.4% (active) | –
12 | COc1ccc2nc(N/N=C(\C)c3ccccn3)cc(C)c2c1 | -22.8% (active) | -84.4% (active) | 11.8% | -31% (active) | 18.4 | -13.8% (active) | – | -37.4% (active) | -49.9% (active) | -3.71% (active)
13 | COc1ccc2c(c1)C(=Nc1cc(OC)c(OC)c(OC)c1)C(=O)N2 | 76.8% | 97% | 97.3% | 46.9% | 136 | 88.5% | – | 81.1% | 104% | 122%
14 | COC(=O)C1CCN(S(=O)(=O)c2ccc(-c3ccccc3)cc2)CC1 | 8.48% (active) | 108% | 105% | 97.1% | 122 | 110% | – | 138% | 161% | 99.8%
15 | O=C1Nc2ccc(Cl)cc2[C@@](C#CC2CC2)(C(F)(F)F)O1 | 95.5% | 112% | 85.8% | 116% | 106 | 88.6% | – | 87.4% | 74.1% | 91.4%
16 | N/C(=N\c1nc2ccccc2s1)NC(=O)Nc1ccccc1Cl | 18.8% | 41.2% | 42.2% | 54.2% | 69.4 | 42.2% | – | 12.9% | 13.9% | 32.7%
17 | O=C(c1ccccc1)C(CN1CCCCC1)c1ccccc1 (stereo unspecified) | 50.1% | 93.8% | 26% | -36.3% (active) | 10.9 | -12.5% (active) | – | -20.2% (active) | 0.0819% (active) | 1.39% (active)
18 | CC1CN(/N=C/c2ccc([N+](=O)[O-])o2)C(=N)O1 (stereo unspecified) | 123% | 104% | 91% | 73.9% | 105 | 92.9% | – | 112% | 107% | 96.4%
19 | c1ccc(-c2nc(Nc3nccnn3)c3ccccc3n2)cc1 | 112% | 88.4% | 96.7% | 89.8% | 155 | 103% | – | 93.2% | 100% | 84.9%
20 | Cc1ccc(-c2cc(-c3ccccc3)n(-c3ccccc3)n2)cc1 | 74.6% | 98.6% | 107% | 79.1% | 99.4 | 95.3% | – | 84.9% | 81.5% | 94.5%
21 | O[N+]1=CC=CCC1=S.On1ccccc1=S.[Zn] | -67.8% (active) | -84.4% (active) | -82.4% (active) | -97.9% (active) | – | -91.2% (active) | -83.4% (active) | -34.5% (active) | -36.1% (active) | -85.6% (active)
22 | O=C(CNc1ccc2c(c1)C(=O)c1ccccc1C2=O)Nc1ccc2c(c1)C(=O)c1ccccc1C2=O | -74.4% (active) | -18.5% (active) | -87% (active) | -96.5% (active) | – | -94.3% (active) | 27.6% | -11.6% (active) | -36.6% (active) | -80.8% (active)
23 | CCCCN=C(N)c1ccc(OCCSCCOc2ccc(C(N)=NCCCC)cc2)cc1 | 59.9% | 36.8% | 26.3% | 93.5% | – | 87% | 57.4% | 72.1% | 67.8% | 115%
24 | COc1cc(C2CC(c3ccc(C)cc3)=NN2C=O)ccc1OCCN(C)C (stereo unspecified) | 98.4% | 90.1% | 95.2% | 64.5% | – | 100% | 92.4% | 88.7% | 77.8% | –
25 | CC[C@H]1CN2CCc3cc(OC)c(OC)cc3C2C[C@@H]1CC1NCCc2cc(OC)c(OC)cc21 (stereo partly specified) | -70.5% (active) | -27.4% (active) | -13.1% (active) | -37.9% (active) | – | -16.5% (active) | -49.9% (active) | -18% (active) | -13.1% (active) | -34.3% (active)
26 | CN1CCC[C@@H]1CCO[C@](C)(c1ccccc1)c1ccc(Cl)cc1 | 90.4% | 69.3% | 66.5% | 36.9% | – | 65.9% | 88.1% | 65.2% | 67.7% | 71%
27 | CC1C(=O)NC2=Nc3ccccc3C(=O)NN21 (stereo unspecified) | 96% | 88.3% | 99.7% | 64% | – | 93.8% | 116% | 97.3% | 94.3% | 94.5%
28 | CC(C)Sc1nc(Cl)c(C#N)c(-c2ccc(F)cc2)n1 | 98.2% | 99.2% | 97.3% | 85.6% | – | 101% | 99.9% | 6.61% (active) | 7.38% (active) | 104%
